Bioassay records deposited in PubChem BioAssay by National Center for Advancing Translational Sciences (NCATS).
Only some compounds are listed: those with a hit (about 10% of all), similar ones and a draw of the others.
SW480 rereplic: DNA re-replication induction in SW480 cells; SW480 DNA re-replication, Hoechst DNA content imaging, 48 h; Potency, µM (series often up to 46.1 µM), usual class: activators; actives 1.8% (n = 340,000); AID 624297; also: nearly all actives have a fitted effect of over 55% in size
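Per well, 250 cells were exposed to pinned compound for 48 hr. Nuclear DNA was visualised with Hoechst (40 min, 37 C) and total object intensity recorded by fluorescence scanning.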
ELG1 DNA repair: ELG1-dependent DNA repair inhibition; HEK293T ELG1-luciferase reporter, luminescence, 16 h; DNA damage induced by 5-fluorouridine; Potency, µM (titrated, usually from 46.1 µM), actives largely listed as inhibitors; actives 2.3% (n = 330,000); also: nearly all actives have a fitted effect of over 55% in size
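Quantitative HTS, concentration-response format. 2,000 cells/well co-treated with 5-fluorouridine and compound, 16 hr in 5% CO2 at 37 °C; ONE-Glo luminescence read after 30 min.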
MCF10A rerep: induces DNA re-replication in MCF 10a normal breast cells. actives 2.9% (n = 350,000). Potency, µM (doses to about 46.1 µM), usual class: activators. AID 624296. MCF 10A DNA re-replication, Hoechst nuclear intensity, 48 h; also: nearly all actives have a fitted effect of over 50% in size
RORgamma inh: inhibitors of mouse ROR gamma transcriptional activity. Potency, µM (highest dose often 53.6 µM), most hits filed as inhibitors. P51450. AID 2551. Drosophila S2 Gal4-RORgamma UAS-luciferase reporter, 20 h. actives 5.4% (n = 310,000); also: nearly all actives have a fitted effect of over 60% in size
Target sequence (P51450 whole entry, looked up, the tested form may be a part): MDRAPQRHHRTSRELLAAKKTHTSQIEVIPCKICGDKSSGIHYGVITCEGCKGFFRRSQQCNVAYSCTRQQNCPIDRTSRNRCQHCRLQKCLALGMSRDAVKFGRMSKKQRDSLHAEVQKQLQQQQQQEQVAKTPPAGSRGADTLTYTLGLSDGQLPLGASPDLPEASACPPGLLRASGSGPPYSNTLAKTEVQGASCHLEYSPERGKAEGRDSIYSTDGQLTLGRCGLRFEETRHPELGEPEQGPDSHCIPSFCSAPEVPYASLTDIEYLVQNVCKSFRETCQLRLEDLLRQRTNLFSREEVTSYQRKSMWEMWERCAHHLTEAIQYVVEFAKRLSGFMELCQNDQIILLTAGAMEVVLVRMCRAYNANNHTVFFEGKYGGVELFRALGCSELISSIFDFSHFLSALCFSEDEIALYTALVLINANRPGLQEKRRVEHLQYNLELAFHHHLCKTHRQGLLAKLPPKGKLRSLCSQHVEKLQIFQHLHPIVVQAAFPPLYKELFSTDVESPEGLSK
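Stably transfected Drosophila Schneider cells are the test system, with ROR gamma fused to Gal4 and luciferase under UAS control; luminescence is read after 20 hr of 700 uM copper sulfate induction at ambient temperature.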
Gal4-VP16 FLuc: Gal4-VP16 reporter inhibition counter-screen. Potency, µM (titrated, usually from 53.6 µM), most hits filed as inhibitors. actives 3.5% (n = 310,000). Drosophila S2 Gal4-VP16 UAS-luciferase, luminescence, 20 h;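 also: Gal4-VP16 expression switched on by copper sulfate through the metallothionein promoter; nearly all actives have a fitted effect of over 50% in size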
Each line names hits and unclear results; the compound was inactive in the other large screens. Calls follow the shape of the dose curve; as a rule, active = well fitted curve in the direction sought with a large enough effect; inconclusive = small, poorly fitted or top-dose-only effect, or another doubt; inactive = no such curve, though single readings can be large; an effect the other way counts as inactive or inconclusive.

O=C(COc1ccccc1)Nc1ccncc1	none
CC1=NN(c2ccccc2)C(=O)C1N=Nc1cccc(O)c1 (stereo unspecified)	ELG1 DNA repair inconclusive, MCF10A rerep inconclusive, RORgamma inh inconclusive, Gal4-VP16 FLuc inconclusive
CNC(=O)N(O)C1N(/N=C/c2cc(Br)ccc2O)C(=S)SC1(C)C (stereo unspecified)	RORgamma inh 16µM, Gal4-VP16 FLuc inconclusive
Cc1cc2ncn(/N=C/c3ccc([N+](=O)[O-])o3)c2cc1C	SW480 rereplic 21µM, MCF10A rerep 21µM, Gal4-VP16 FLuc inconclusive
CCCCC(=O)N/N=C/c1ccc(Sc2cccc3cccnc23)o1	ELG1 DNA repair inconclusive, RORgamma inh 5.6µM, Gal4-VP16 FLuc 11µM
COc1ccccc1N(CC(=O)Nc1ccc(Cc2ccncc2)cc1)S(=O)(=O)c1ccccc1	ELG1 DNA repair 18µM, MCF10A rerep inconclusive
COc1ccc(-c2cc(C(=O)N3CCCC3)no2)cc1	ELG1 DNA repair inconclusive, RORgamma inh 4µM, Gal4-VP16 FLuc 10µM
CSc1ncc(Cl)c(C(=O)Nc2cccc3ccccc23)n1	SW480 rereplic inconclusive
Cc1ccc(N2C(=O)Nc3ccccc3C2(O)C(=O)NCCCOC(C)C)cc1C (stereo unspecified)	none
Cc1nn(-c2ccccc2)c(Cl)c1/C=C1\SC(=S)N(CCCCCC(=O)O)C1=O	MCF10A rerep 11.6µM
COc1ccc(/C=N/c2oc(-c3ccccc3)cc2C#N)cc1OC	ELG1 DNA repair inconclusive, Gal4-VP16 FLuc inconclusive
CC(=O)OC1COC(n2c(O)c(N=NC(N)=S)c3ccccc32)C(OC(C)=O)C1OC(C)=O (stereo unspecified)	SW480 rereplic inconclusive, MCF10A rerep 0.65µM, RORgamma inh 6.3µM, Gal4-VP16 FLuc 10µM
Cc1c(C(=O)N(C)CCCCN2CCOCC2)oc2c(F)cccc12	ELG1 DNA repair inconclusive, MCF10A rerep inconclusive
Cc1ccc(S(=O)(=O)NCCC(=O)Nc2cccc(Cl)c2)cc1	SW480 rereplic 0.29µM
Cc1cc(N2CCOCC2)n2nc(-c3cccc(F)c3)cc2n1	MCF10A rerep inconclusive
CC(C)(C)N1C(=O)c2ccc(C(=O)Nc3nccs3)cc2C1=O	ELG1 DNA repair inconclusive, RORgamma inh 7.08µM, Gal4-VP16 FLuc inconclusive
Cc1ccc(NC(=O)CS(=O)CC(=O)NC23CC4CC(CC(C4)C2)C3)cc1 (stereo unspecified)	none
COc1ccc(NC(=O)CNS(=O)(=O)c2ccccc2)cc1Cl	SW480 rereplic inconclusive, MCF10A rerep 8.2µM, RORgamma inh inconclusive
CCc1nnc(N/N=C/c2ccccc2F)n1N	SW480 rereplic inconclusive, MCF10A rerep 25.9µM, RORgamma inh 11.2µM
CC(=O)c1ccc(N2CCN(C(=O)c3cc(-c4cccnc4)nc4ccc(Br)cc34)CC2)cc1	ELG1 DNA repair 16.4µM, MCF10A rerep inconclusive
COc1ccc(Cn2c(=S)[nH]c3ccsc3c2=O)cc1	RORgamma inh 1.4µM, Gal4-VP16 FLuc 2.2µM
CCOC(=O)c1sc2nc(CC(=O)OC)nc(NCc3ccc(Cl)cc3)c2c1C	ELG1 DNA repair 5.8µM
CCn1c2ccc(F)cc2c2nnc(SCCN3CCCCC3)nc21	none
N=c1c(S(=O)(=O)c2ccc(Br)cc2)cc2c(=O)n3ccccc3nc2n1Cc1ccco1	MCF10A rerep inconclusive
O=C(c1ccccc1)C1CN(c2ccccc2)CC1c1ccc(Cl)cc1 (stereo unspecified)	none
CC1(C(=O)Nc2ccc3ccccc3c2)CC1(Br)Br (stereo unspecified)	ELG1 DNA repair inconclusive, RORgamma inh 11µM, Gal4-VP16 FLuc inconclusive
CCOc1cc(-c2noc(N)c2C#N)cc(OCC)c1OCC	RORgamma inh 11µM, Gal4-VP16 FLuc inconclusive
O=C(COC(=O)c1cc(Cl)nc(Cl)c1)NCc1ccc2c(c1)OCO2	none (no result: RORgamma inh, Gal4-VP16 FLuc)
CCOC(=O)c1c(NC(=O)CN2C(=O)NC3(CCCC3)C2=O)sc(C)c1CC	none (no result: RORgamma inh, Gal4-VP16 FLuc)
CC(C)OC(=O)/C(C#N)=C/c1cn(C)c2ccccc12	none
COc1ccc(C(=O)/C=C/c2ccc(N3CCCCC3)c([N+](=O)[O-])c2)cc1	SW480 rereplic inconclusive, MCF10A rerep 8.2µM, RORgamma inh inconclusive
COC(=O)/C=C1\SC(=Nc2ccc(OC)cc2)NC1=O	MCF10A rerep 3.7µM
CCNC(=S)NNC(=O)c1cccnc1	none
COc1ccccc1C(=O)N/N=C(\C)c1ccc(NC(=O)Cc2ccccc2)cc1	Gal4-VP16 FLuc 7.9µM
O=C(CSc1nc2ccccc2s1)NNC(=S)Nc1ccc(Br)cc1	MCF10A rerep inconclusive, RORgamma inh 0.891µM, Gal4-VP16 FLuc inconclusive
CCn1cc([N+](=O)[O-])c(C(=O)N2CCCCCC2)n1	SW480 rereplic inconclusive
CS(=O)(=O)c1ccccc1-c1nnc(NC(=O)C2=COCCO2)o1	none (no result: RORgamma inh, Gal4-VP16 FLuc)
CC(C)c1ccc(NC(=O)CCNS(=O)(=O)c2cc(Br)cnc2N)cc1	SW480 rereplic inconclusive
C[C@H]1C(c2cccc(Cl)c2)=NN(c2ccccc2)[C@@H]1CO	none (no result: SW480 rereplic, ELG1 DNA repair, MCF10A rerep)
CCOc1cc(CNCCN2CCOCC2)ccc1OCc1ccccc1Cl	SW480 rereplic 21µM, Gal4-VP16 FLuc inconclusive
CCCn1cnc2c(c1=O)c1nc3ccccc3nc1n2Cc1ccccc1OC	ELG1 DNA repair inconclusive (no result: SW480 rereplic, MCF10A rerep)
CCC(C(=O)Nc1ccc(S(=O)(=O)N2CCN(C)CC2)cc1)c1ccccc1 (stereo unspecified)	none (no result: ELG1 DNA repair, RORgamma inh, Gal4-VP16 FLuc)
Cc1ccccc1NC(=O)C1CC(=O)N(c2ccc3c4c(cccc24)CC3)C1 (stereo unspecified)	none
CCOc1ccc(C2C(C#N)=C(N)SC(N)=C2C#N)cc1OCC	ELG1 DNA repair inconclusive, Gal4-VP16 FLuc 7.9µM
O=C(C1=NOC(CNc2ncc(C(F)(F)F)cc2Cl)C1)N1CCOCC1 (stereo unspecified)	none
CN1CCN(C(=S)c2cn(CCOc3ccccc3F)c3ccccc23)CC1	ELG1 DNA repair inconclusive, MCF10A rerep inconclusive, RORgamma inh 14µM
CC(c1nc2scc(-c3ccccc3)c2c(=O)[nH]1)N1CCN(CC(=O)NC2CC2)CC1 (stereo unspecified)	none (no result: RORgamma inh, Gal4-VP16 FLuc)
Oc1ccc(Br)cc1-c1ccn[nH]1	MCF10A rerep inconclusive, RORgamma inh 2.8µM, Gal4-VP16 FLuc 6.3µM
